This is a sample that favours compounds with a hit; in the whole collection about 2.6% have one here.
FID counter – counter-screen for HCV NS3 helicase inhibitors: DNA intercalator displacement; AID 1845; DNA fluorescent intercalator displacement, fluorescence; inhibition, % at 7.9 µM; actives 0.17% (n = 290,000); in the data active means inhibition above about 37%;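 further: 0% = vehicle and 100% = reference compound; higher means more ethidium bromide displaced from hairpin DNA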
GPR7 antagonist – human neuropeptides B/W receptor 1 antagonism; GPR7-expressing cells, fluorescence antagonist assay; inhibition, % at 4.4 µM; actives 1.1% (n = 290,000); AID 1861; in the data active means inhibition above about 16%, passing the limit was not always enough;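 further: cells stimulated with the agonist NPW; 0% = agonist with vehicle and 100% = vehicle without agonist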
Target sequence (P48145 whole entry, looked up): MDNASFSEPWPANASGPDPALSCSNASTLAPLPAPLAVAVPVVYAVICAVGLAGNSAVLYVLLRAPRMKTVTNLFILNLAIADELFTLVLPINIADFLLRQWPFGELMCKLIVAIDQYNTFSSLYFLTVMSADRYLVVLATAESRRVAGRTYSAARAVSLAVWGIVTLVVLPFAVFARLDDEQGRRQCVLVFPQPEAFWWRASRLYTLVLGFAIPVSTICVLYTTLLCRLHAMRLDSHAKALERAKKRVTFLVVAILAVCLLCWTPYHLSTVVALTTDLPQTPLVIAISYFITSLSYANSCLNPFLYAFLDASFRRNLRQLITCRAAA
KLF5 inhibitor – kruppel-like factor 5 inhibition; DLD-1 KLF5 promoter-luciferase reporter, luminescence; inhibition, % at 5 µM; actives 0.23% (n = 290,000);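 active means inhibition above a per-plate limit of that plate's mean compound inhibition plus 3 SD, cut at about 60% in these data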;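 further: 0% = DMSO wells and 100% = LY294002 at 200 µM; higher means less KLF5 promoter-driven luciferase light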
BaF3 tox – counter-screen for JAK2V617F inhibitors: parental Ba/F3 viability inhibitors; actives 1.1% (n = 220,000); CellTiter-Glo ATP luminescence; inhibition, % at 5.6 µM;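 active means inhibition above a per-campaign cutoff, the mean inhibition of all tested compounds plus 3 SD, cut at about 27% in these data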;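 further: 0% = DMSO wells and 100% = JAK Inhibitor I control wells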
IEC-6 tox-1 – IEC-6 cytotoxicity, counter-screen for KLF5 inhibitors | luminescence viability | inhibition, % at 5 µM | actives 0.78% (n = 290,000) | AID 1825;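 further: 0% = plate median of test compound wells and 100% = cytotoxic reference compound wells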
Ba/F3 V617F tox – lowers viability of Ba/F3 cells expressing EpoR and JAK2V617F | ATP luminescence | inhibition, % at 5.6 µM | actives 1.1% (n = 220,000) | AID 1446;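 active means inhibition above the campaign mean plus 3 SD over all tested compounds, cut at about 24% in these data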;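 further: cytokine-independent growth of Ba/F3 cells driven by EpoR plus mutant JAK2; 0% = DMSO-treated cells and 100% = JAK inhibitor I control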
BaF3 tox 2 – counter-screen for JAK2V617F inhibitors: parental Ba/F3 viability inhibitors; shares compounds with Ba/F3 V617F tox; CellTiter-Glo luminescence; cells kept alive by added IL-3; inhibition, % at 5.6 µM; actives 31% (n = 580);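 active means cell growth inhibition above the hit limit set in the earlier mutant JAK2 cell screen, cut at about 27% in these data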;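 further: plate controls were DMSO-treated cells for no effect and JAK Inhibitor I control wells for full effect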
JAK2V617F conf – Ba/F3 EpoR-JAK2V617F viability loss, confirmation; shares compounds with Ba/F3 V617F tox; CellTiter-Glo luminescence; inhibition, % at 5.6 µM; actives 66% (n = 580);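 active means mean inhibition above the hit cutoff derived in the earlier primary screen, cut at about 25% in these data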;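 further: 0% = DMSO-treated cells and 100% = JAK inhibitor I control wells; higher means lower luminescence from reduced cell ATP and viability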
KLF5 confirm – KLF5 inhibition, confirmation assay; AID 1834; actives 79% (n = 610); shares compounds with KLF5 inhibitor; inhibition, % at 4 µM; DLD-1 KLF5 promoter firefly luciferase reporter, luminescence;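 active means inhibition above a set limit taken from the earlier primary screen, cut at about 63% in these data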;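 further: 0% = DMSO wells and 100% = LY294002 at 200 µM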
IEC-6 tox-2 – kills rat IEC-6 cells in KLF5 counter-screen; shares compounds with KLF5 inhibitor; IEC-6 rat intestinal cells, viability luminescence; inhibition, % at 4 µM; actives 56% (n = 610); AID 1905; in the data active means inhibition above about 23%;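 further: cells exposed to compounds for 48 hours before viability read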
IEC-6 cytotox cf – confirmation of cytotoxic compounds in rat IEC-6 intestinal epithelial cells; IEC-6 rat intestinal epithelial viability, luminescence; inhibition, % at 5 µM; shares compounds with IEC-6 tox-1; actives 63% (n = 1,900); AID 1907;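 further: 0% = vehicle and 100% = reference cytotoxic drug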
GPR7 antag cf – human GPR7 antagonism, confirmation assay; shares compounds with GPR7 antagonist; GPR7-expressing cells, calcium fluorescence antagonist mode; inhibition, % at 4.4 µM; actives 52% (n = 2,400); in the data active means inhibition above about 24%;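 further: stimulated with the GPR7 agonist NPW; 0% = agonist plus vehicle and 100% = vehicle alone without agonist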
MCHR1 antag – antagonizes human MCHR1, a GPR7 antagonist counter-screen; shares compounds with GPR7 antagonist; MCHR1-expressing cells, fluorescence antagonist assay; inhibition, % at 4.4 µM; actives 62% (n = 2,400);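 further: 0% = vehicle with agonist and 100% = vehicle without agonist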
* = called active by the depositor; . = no result shown. Unless noted, no stated cut-off is given here; in the data, active means inhibition above about 22%; inactive means the rest.

SMILES	FID counter	GPR7 antagonist	KLF5 inhibitor	BaF3 tox	IEC-6 tox-1	Ba/F3 V617F tox	BaF3 tox 2	JAK2V617F conf	IEC-6 cytotox cf	others
FC(F)Sc1ccc(NC2=NCCCCC2)cc1	-4	13	-9	.	5	.	.	.	.
Cc1cccc(N(C(=O)CCC(=O)Nc2cccnc2)C(C(=O)NC2CCCC2)c2ccncc2)c1 (configuration not stated)	-12	-11	-12	3	1	0	.	.	.
CCC(=O)N(C1=C(NC)C(=O)c2ccccc2C1=O)C(C)C	-2	-21	76*	102*	3	100*	.	.	.	KLF5 confirm=15;IEC-6 tox-2=4
COc1cc(C(c2sc3nc(C)nn3c2O)N2CCc3ccccc3C2)cc(OC)c1OC (configuration not stated)	-24	-11	-10	4	-4	0	.	.	.
Cc1ccc(C)c(NC(=S)Nc2cccc3cnccc23)c1	5	15	-16	3	9	-3	.	.	.
CCc1ccc(/C=N/NC(=O)c2cc(C3CC3)nc3ccccc23)s1	-15	11	27	22	34*	42*	63*	95*	54*
Cc1cccc(NC(=O)C2(c3cccs3)CCOCC2)c1	-12	-10	11	4	-4	0	.	.	.
OC1(c2ccc(OC(F)F)cc2)CSC(=Nc2cccnc2)N1C1CC1 (configuration not stated)	-24	52*	6	17	9	29*	5	31*	.	GPR7 antag cf=30*;MCHR1 antag=65*
CCOC(=O)N1CCC(NC(=O)c2ccc3c(c2)N=C(C)c2c(C)ccc(C)c2S3)CC1	-55	17	71*	.	87*	.	.	.	67*	KLF5 confirm=87*;IEC-6 tox-2=61*
O=c1[nH]c(/C=C/c2ccc(Br)cc2)nc2ccccc12	-9	-17	-28	.	1	.	.	.	.
C[N+](C)(CC#Cc1ccccc1)CC(=O)c1ccccc1	-2	-3	-9	11	-2	-1	.	.	.
O=C1N(c2ccccc2)C[C@@H]2C[C@@H](c3cc4ccccc4o3)N3CCC[C@@]123	-23	25*	54	2	38*	101*	107*	99*	97*	GPR7 antag cf=23;MCHR1 antag=15
Cc1nn2c(NCc3ccccn3)c3c(nc2c1-c1ccccc1)CCC3	-4	-6	27	11	95*	48*	10	59*	15
c1ccc2[nH]c(NCCCN3CCOCC3)nc2c1	15	1	-13	1	5	2	.	.	.
Cc1cc(=O)oc2cc(OC(=O)c3ccccc3)ccc12	-5	.	-4	1	-5	-5	.	.	.	MCHR1 antag=18
CC1(C)C(=O)Nc2ccccc2N1C(=O)COC(=O)c1cc(S(=O)(=O)N2CCOCC2)ccc1F	-5	-16	2	3	4	2	.	.	.
Cc1cccc(OCC(O)Cn2c(=N)n(Cc3ccccc3)c3ccccc32)c1 (configuration not stated)	24	31*	-32	6	5	26*	3	32*	.	GPR7 antag cf=36*;MCHR1 antag=69*
Cc1ccc2nc(-c3ccc4c(c3)OCCO4)cn2c1	-4	11	103*	79*	75*	81*	.	.	61*	KLF5 confirm=106*;IEC-6 tox-2=57*
Cc1nn(-c2cc(C(F)(F)F)ccn2)c(=O)o1	0	-2	-22	-4	-11	-3	.	.	.
C/C(=N\Nc1nc(-c2ccccn2)nc2ccccc12)c1ccc(F)cc1	-2	-14	7	0	3	0	.	.	.
O=S(=O)(Nc1cc(Sc2ncn[nH]2)c(O)c2ccccc12)c1ccccc1	3	-21	68*	99*	85*	95*	.	.	-4	KLF5 confirm=-13;IEC-6 tox-2=6
COC(=O)c1ccc(C)c(NS(=O)(=O)c2ccc3c(c2)OCCO3)c1	-11	23	82*	55*	80*	75*	.	.	54*	KLF5 confirm=76*;IEC-6 tox-2=56*
COc1ccc(OCC(O)Cn2c(=N)n(Cc3ccccc3)c3ccccc32)cc1 (configuration not stated)	48*	38*	1	23	18	68*	5	35*	.	GPR7 antag cf=31*;MCHR1 antag=57*
COc1cc(C)c(C(C)C)cc1S(=O)(=O)n1cnc(C)c1	-18	14	37	16	36*	63*	61*	92*	51*
CCN(CC)c1ccc(NC(=O)C2CC(=O)N(Cc3ccccc3)C2)cc1 (configuration not stated)	-8	-4	-8	7	-8	4	.	.	.
SMILES	FID counter	GPR7 antagonist	KLF5 inhibitor	BaF3 tox	IEC-6 tox-1	Ba/F3 V617F tox	BaF3 tox 2	JAK2V617F conf	IEC-6 cytotox cf	others
COc1ccc(OC)c2c1C(=O)C(Cl)=C(Cl)C2=O	2	-1	7	-4	86*	66*	84*	92*	63*
CC1(C)CC(=O)C2=C(C1)N(CC1CCCO1)C(=O)C2(O)C(F)(F)F (configuration not stated)	-1	-7	-9	2	1	-4	.	.	.
BrC(=C\c1ccccc1)/C=N/n1cnnc1	1	-11	20	-11	75*	65*	55*	96*	26*
COc1cccc(C(=O)COc2cccc(NC(=O)c3cccc([N+](=O)[O-])c3)c2)c1	3	29*	1	10	3	42*	-3	-10	.	GPR7 antag cf=29*;MCHR1 antag=69*
COc1ccc(-n2ncc3c(N(C)C4CCCCC4)ncnc32)cc1	-40	-16	74*	.	5	.	.	.	.	KLF5 confirm=64*;IEC-6 tox-2=1
O=C(NC1CCCc2ccccc21)c1n[nH]c(=O)c2ccccc12 (configuration not stated)	-13	-15	2	-7	23*	24*	9	42*	34*
COC(=O)/C=C/S(=O)(=O)c1ccc(NC(C)=O)cc1	3	13	-35	19	27*	26*	12	12	0
Cc1cc2[nH]c3c(c[n+](C)c4ccccc34)c2cc1C	64*	-3	58	4	65*	33*	15	92*	55*
CC[n+]1c(/C=C2\Sc3ccccc3N2C)ccc2cccc(C)c21	-9	1	68*	104*	71*	102*	.	.	64*	KLF5 confirm=115*;IEC-6 tox-2=55*
C/C=C/COC(=O)c1[nH]c2c(c1C)C(=O)CC(c1ccco1)C2 (configuration not stated)	-16	12	83*	78*	83*	78*	.	.	.	KLF5 confirm=89*;IEC-6 tox-2=57*
Cc1cccc(NC(=O)c2snc3c(=O)[nH]cnc23)c1	4	-10	-16	7	-8	1	.	.	.

High-throughput results (PubChem BioAssay)
